Measurements: the supplement of paper PMC11732987, “Enantioselective OTUD7B fragment discovery through chemoproteomics screening and high-throughput optimisation” (Communications Chemistry, 2025)

Assays:
Experiment in all cases: log2 ratio of Biotin-Ahx-Ub-VS probe labelling (fragment/DMSO); higher = less target engagement (more negative = stronger competition), active = hit call of the paper (q ≤ 0.05, log2 ratio ≤ -1)
Conditions in all cases: compound concentration: 200 uM; treatment time: 3 h
USP19 = molecular target: T1, USP19 (UniProt O94966)
T1 sequence (whole entry): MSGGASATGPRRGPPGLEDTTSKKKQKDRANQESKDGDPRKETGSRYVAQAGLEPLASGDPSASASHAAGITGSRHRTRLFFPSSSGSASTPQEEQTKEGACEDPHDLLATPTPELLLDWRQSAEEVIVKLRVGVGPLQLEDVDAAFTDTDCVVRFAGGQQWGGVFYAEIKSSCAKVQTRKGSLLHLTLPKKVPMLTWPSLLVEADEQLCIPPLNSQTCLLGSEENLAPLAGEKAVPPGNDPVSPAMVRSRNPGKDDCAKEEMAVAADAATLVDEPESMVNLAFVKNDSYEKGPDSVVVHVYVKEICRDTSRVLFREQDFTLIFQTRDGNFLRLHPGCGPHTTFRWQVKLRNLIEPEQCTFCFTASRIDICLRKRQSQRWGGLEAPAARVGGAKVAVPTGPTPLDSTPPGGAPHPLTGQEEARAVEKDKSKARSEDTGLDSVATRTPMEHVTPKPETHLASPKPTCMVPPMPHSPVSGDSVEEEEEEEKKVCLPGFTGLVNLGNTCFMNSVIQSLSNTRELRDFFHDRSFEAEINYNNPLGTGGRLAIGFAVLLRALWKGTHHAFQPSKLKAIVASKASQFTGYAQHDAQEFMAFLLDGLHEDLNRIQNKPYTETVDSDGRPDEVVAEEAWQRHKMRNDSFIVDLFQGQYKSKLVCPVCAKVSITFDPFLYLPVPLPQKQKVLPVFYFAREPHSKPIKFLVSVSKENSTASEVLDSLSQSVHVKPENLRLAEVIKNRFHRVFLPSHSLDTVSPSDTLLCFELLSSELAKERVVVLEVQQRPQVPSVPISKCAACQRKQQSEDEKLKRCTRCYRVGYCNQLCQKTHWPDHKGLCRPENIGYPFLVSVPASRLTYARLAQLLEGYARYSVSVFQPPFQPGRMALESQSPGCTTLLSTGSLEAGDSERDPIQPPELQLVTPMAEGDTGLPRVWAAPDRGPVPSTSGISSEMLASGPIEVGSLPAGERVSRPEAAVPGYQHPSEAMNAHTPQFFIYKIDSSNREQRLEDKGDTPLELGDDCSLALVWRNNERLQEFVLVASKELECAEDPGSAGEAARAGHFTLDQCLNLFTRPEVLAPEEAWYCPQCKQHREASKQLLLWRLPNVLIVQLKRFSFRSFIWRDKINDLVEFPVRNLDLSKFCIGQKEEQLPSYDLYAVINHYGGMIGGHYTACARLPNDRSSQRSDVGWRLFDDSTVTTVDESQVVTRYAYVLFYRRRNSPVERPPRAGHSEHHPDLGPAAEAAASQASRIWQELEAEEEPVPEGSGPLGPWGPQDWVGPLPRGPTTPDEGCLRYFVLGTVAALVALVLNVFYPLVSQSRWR
In short: (§1)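 Triplicate samples of HEK293T lysate, 495 µg each, received fragment at 200 µM or vehicle for 3 h, followed by Biotin-Ahx-Ub-VS (0.5 µM final) for 1 h. After NeutrAvidin enrichment of labelled DUBs and LysC/trypsin digestion, peptides were run by diaPASEF LC-MS/MS. The values are average log2 fragment/vehicle ratios from global-median-normalised Spectronaut label-free quantities, tested by unpaired t-test on proteins having ≥2 unique peptides.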

USP22 = molecular target: T2, USP22 (UniProt Q9UPT9)
T2 sequence (whole entry): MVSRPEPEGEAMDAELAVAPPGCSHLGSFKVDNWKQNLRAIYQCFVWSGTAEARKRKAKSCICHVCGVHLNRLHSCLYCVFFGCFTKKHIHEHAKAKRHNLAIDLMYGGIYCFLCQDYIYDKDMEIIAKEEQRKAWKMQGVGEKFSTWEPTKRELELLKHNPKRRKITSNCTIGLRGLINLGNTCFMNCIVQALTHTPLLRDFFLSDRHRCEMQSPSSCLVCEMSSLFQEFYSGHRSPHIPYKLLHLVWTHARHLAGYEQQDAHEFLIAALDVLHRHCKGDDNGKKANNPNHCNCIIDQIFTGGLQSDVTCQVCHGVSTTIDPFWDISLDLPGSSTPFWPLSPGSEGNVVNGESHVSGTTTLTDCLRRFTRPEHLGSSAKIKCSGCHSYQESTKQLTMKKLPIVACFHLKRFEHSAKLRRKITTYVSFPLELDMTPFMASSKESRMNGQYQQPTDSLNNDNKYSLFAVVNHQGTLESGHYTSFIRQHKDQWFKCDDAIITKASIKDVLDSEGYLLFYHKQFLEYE
In short: as §1

USP24 = USP24 (UniProt Q9UPU5)
In short: as §1

USP25 = molecular target: T3, USP25 (UniProt Q9UHP3)
T3 sequence (whole entry): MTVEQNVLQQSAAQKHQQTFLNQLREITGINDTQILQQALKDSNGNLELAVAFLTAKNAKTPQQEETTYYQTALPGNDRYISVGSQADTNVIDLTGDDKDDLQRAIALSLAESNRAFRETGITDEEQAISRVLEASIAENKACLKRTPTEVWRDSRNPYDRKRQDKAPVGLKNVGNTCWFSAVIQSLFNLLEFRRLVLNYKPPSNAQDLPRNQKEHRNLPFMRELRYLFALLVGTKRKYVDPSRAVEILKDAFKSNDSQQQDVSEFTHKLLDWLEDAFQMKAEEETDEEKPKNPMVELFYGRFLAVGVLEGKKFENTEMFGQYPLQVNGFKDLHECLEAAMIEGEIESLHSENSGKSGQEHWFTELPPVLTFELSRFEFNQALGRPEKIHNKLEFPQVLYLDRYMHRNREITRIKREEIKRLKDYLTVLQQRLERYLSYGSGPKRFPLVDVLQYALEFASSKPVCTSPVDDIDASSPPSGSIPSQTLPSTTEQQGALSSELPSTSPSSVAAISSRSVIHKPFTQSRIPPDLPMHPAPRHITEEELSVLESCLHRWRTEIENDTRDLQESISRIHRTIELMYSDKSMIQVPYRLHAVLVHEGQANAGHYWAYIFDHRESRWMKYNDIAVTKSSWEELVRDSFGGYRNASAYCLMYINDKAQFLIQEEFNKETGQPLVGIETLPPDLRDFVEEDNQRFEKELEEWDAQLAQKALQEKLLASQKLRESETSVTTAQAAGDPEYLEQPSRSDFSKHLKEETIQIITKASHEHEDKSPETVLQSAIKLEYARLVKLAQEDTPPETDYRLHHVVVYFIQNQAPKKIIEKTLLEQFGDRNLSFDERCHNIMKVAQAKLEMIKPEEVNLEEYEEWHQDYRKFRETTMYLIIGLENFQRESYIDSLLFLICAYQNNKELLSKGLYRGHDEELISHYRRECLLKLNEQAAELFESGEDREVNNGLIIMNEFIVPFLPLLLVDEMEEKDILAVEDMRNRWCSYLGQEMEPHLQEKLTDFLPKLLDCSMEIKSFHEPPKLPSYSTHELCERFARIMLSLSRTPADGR
In short: as §1

USP28 = molecular target: T4, USP28 (UniProt Q96RU2)
T4 sequence (whole entry): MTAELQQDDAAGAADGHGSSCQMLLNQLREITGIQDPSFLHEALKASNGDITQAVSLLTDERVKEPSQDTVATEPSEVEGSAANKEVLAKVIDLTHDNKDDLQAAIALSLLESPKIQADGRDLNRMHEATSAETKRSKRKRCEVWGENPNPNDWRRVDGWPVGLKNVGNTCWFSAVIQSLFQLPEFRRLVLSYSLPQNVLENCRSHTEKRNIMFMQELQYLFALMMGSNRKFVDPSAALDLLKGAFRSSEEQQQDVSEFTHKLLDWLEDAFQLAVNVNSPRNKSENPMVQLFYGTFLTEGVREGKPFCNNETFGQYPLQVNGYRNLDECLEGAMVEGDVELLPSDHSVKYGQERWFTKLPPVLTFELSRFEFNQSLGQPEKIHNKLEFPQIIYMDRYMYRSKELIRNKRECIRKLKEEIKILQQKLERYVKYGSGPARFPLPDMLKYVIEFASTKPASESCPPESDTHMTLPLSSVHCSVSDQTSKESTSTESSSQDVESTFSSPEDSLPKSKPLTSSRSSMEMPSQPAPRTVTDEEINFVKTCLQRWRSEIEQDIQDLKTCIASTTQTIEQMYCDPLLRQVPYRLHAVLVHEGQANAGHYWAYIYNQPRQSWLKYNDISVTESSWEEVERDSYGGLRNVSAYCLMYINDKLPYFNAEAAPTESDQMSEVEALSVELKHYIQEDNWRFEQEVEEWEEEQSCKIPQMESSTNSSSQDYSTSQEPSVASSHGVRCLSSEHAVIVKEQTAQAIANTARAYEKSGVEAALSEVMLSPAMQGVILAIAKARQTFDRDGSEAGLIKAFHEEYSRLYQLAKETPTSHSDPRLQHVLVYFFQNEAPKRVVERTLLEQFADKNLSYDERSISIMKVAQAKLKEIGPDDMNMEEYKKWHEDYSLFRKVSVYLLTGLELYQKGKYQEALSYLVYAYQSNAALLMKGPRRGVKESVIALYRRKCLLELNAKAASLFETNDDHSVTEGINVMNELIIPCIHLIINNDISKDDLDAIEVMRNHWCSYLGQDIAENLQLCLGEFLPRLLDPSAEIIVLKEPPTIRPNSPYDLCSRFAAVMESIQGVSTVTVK
In short: as §1

Measured: log2 ratio of Biotin-Ahx-Ub-VS probe labelling

USP24, sequence (Q9UPU5 whole entry): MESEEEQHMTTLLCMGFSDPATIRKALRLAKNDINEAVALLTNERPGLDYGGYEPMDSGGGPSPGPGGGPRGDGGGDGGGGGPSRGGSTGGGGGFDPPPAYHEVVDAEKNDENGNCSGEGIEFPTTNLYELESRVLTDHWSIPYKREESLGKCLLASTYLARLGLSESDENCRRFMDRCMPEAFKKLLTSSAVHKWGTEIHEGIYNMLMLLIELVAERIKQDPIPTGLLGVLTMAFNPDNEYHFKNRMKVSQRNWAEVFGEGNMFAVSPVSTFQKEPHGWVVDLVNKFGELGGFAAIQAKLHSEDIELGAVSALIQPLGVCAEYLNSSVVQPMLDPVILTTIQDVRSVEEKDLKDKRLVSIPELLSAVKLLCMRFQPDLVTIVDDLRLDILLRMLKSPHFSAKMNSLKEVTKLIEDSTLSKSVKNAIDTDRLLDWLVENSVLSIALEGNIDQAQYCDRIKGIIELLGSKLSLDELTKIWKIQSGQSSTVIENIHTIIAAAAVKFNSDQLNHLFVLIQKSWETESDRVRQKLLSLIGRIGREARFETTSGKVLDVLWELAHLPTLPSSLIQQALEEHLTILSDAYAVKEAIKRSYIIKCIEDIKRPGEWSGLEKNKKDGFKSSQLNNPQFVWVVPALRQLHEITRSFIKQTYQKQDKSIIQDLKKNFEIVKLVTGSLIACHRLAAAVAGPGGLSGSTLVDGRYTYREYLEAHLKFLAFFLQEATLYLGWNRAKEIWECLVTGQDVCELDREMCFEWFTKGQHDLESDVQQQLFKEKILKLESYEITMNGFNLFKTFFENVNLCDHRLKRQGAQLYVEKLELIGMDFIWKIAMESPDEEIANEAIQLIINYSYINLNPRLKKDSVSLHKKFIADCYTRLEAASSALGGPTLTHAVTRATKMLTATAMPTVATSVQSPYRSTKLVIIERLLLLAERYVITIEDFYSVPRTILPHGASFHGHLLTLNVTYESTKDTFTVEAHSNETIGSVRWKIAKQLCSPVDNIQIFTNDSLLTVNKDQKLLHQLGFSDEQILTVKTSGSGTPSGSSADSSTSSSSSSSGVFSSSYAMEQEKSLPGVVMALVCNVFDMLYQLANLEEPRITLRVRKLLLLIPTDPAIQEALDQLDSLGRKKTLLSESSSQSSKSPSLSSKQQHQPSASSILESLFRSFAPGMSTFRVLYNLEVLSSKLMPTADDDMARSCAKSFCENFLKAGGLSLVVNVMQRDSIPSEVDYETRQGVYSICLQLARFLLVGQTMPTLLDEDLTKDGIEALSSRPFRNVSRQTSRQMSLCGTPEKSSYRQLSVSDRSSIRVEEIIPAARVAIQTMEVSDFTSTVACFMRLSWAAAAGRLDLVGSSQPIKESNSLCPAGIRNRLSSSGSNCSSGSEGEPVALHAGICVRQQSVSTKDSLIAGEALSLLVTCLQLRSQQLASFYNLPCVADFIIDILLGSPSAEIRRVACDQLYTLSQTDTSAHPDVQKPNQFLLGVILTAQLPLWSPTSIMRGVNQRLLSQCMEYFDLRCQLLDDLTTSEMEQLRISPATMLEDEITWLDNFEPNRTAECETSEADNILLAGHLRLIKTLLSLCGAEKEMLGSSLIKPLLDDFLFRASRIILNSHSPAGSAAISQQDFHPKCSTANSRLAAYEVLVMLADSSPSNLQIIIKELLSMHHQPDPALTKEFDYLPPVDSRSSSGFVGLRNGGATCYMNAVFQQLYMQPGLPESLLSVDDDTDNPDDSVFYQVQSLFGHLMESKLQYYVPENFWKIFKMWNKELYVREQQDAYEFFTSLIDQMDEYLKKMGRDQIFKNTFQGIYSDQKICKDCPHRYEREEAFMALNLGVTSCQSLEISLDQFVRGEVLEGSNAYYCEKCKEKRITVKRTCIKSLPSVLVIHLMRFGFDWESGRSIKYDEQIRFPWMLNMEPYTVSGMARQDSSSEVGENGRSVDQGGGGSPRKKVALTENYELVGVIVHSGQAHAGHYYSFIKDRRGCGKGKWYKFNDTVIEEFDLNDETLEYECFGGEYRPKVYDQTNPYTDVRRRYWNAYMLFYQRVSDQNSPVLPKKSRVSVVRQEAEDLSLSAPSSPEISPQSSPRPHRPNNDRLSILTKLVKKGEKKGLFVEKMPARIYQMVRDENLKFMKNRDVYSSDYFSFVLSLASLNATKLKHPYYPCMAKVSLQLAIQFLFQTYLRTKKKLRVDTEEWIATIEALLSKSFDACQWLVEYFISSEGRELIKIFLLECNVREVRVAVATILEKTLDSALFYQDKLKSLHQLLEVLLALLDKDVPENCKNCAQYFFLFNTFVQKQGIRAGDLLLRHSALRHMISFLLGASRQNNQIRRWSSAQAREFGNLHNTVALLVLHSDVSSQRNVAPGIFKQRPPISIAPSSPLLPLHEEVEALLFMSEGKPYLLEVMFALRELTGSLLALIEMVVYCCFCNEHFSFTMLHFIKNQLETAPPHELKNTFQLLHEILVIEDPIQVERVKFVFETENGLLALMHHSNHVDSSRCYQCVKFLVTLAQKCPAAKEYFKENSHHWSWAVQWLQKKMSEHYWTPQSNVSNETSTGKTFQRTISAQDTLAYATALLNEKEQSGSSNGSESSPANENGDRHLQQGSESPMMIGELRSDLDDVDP

O=C(CCl)N1CC2(CCOCC2)C1
inactive: USP19 -0.144 | USP22 0.0357 | USP24 -0.194 | USP25 -0.275 | USP28 -0.375
